Unmarked numbers belong to inactive results. For part of these data: Potency and affinity values are given separately. Calls of active or inactive are those of the source. Unless noted, no rule for the calls is given here.

A short description of experiment [1]: antimalarial activity against Dd2 strain (AID 2302;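 active = growth inhibition above 50% at the single 2 µM test dose, taken to imply half-maximal potency below 2 µM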;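 also: 0% = DMSO untreated growth and 100% = chloroquine plus artemisinin killed control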). The conditions noted are these: P. falciparum Dd2 in RBCs, LDH growth readout, 72 h; at 2 µM; hits give high values.
The nature of experiment [2]: HepG2 cytotoxicity, primary screen, cytotoxicity control for P. falciparum antimalarial project, cell-based, ATP luminescence (AID 2303;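 active = inhibition above 50%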;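 also: 0% = DMSO wells and 100% = digitonin-killed cells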). The conditions noted are these: HepG2 viability, 24-48 h, at 10 µM, hits give high values.
Experiment [3] has as its target L-lactate dehydrogenase (Plasmodium falciparum (isolate CDC / Honduras)) (UniProt Q27743). Put plainly: PfLDH activity inhibition – cell lysate, 3D7 strain, counter-screen for P. falciparum growth inhibition project (AID 2304).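 Also: 0% = vehicle and 100% = reference inhibitor.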 The conditions noted are these: P. falciparum 3D7 crude extract, LDH APAD/NBT absorbance; at 2 µM; hits give high values. In general terms: The purpose of a counterscreen is to sort out artefacts and off-target activity.

Experiment [4] is described as follows: inhibition of 3D7 malaria parasite growth – strain 3D7 (AID 2306).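 Also: 0% = DMSO wells and 100% = chloroquine plus artemisinin control wells.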 The conditions noted are these: P. falciparum 3D7 erythrocytic growth, LDH absorbance, 72 h; at 2 µM; hits give high values.
Experiment [5] addresses Calcium-dependent protein kinase 1 (Plasmodium falciparum (isolate 3D7)) (UniProt P62344). Put plainly: PfCDPK1 kinase inhibitors, biochemical, TCAMS library (AID 1159585; cut-off not given, nearly all actives have IC50 up to about 0.98 µM;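 also: inhibitors leave more ATP so luminescence rises with inhibition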). The conditions noted are these: recombinant PfCDPK1, Kinase-Glo ATP depletion luminescence.
The target in experiment [6] is Plasmodium falciparum protein kinase 6 (PK6, PF3D7_1337100) (UniProt Q8IDW1). Put plainly: PfPK6 kinase inhibitors, biochemical, TCAMS library (AID 1159586). The conditions noted are these: recombinant PfPK6, Kinase-Glo ATP depletion luminescence.
Experiment [7] deals with Protein kinase 7 (PK7), Plasmodium falciparum 3D7 (PF3D7_0213400) (UniProt Q7YTF7). Nature of the experiment: inhibition of Plasmodium PK7 catalytic activity – biochemical, TCAMS antimalarial set, Kinase-Glo luminescence (AID 1159587). The conditions noted are these: recombinant PfPK7, Kinase-Glo ATP depletion luminescence. (In Kinase-Glo more light means more ATP remaining.)

Experiment [8] deals with Calcium-dependent protein kinase 4 (Plasmodium falciparum (isolate 3D7)) (UniProt Q8IBS5). Nature of the experiment: PfCDPK4 kinase inhibitors, biochemical, TCAMS library (AID 1159588; cut-off not given, nearly all actives have IC50 up to about 0.91 µM). The conditions noted are these: recombinant PfCDPK4, Kinase-Glo ATP depletion luminescence.
Sequence of Calcium-dependent protein kinase 4 (Plasmodium falciparum (isolate 3D7)) (Q8IBS5 whole entry, looked up): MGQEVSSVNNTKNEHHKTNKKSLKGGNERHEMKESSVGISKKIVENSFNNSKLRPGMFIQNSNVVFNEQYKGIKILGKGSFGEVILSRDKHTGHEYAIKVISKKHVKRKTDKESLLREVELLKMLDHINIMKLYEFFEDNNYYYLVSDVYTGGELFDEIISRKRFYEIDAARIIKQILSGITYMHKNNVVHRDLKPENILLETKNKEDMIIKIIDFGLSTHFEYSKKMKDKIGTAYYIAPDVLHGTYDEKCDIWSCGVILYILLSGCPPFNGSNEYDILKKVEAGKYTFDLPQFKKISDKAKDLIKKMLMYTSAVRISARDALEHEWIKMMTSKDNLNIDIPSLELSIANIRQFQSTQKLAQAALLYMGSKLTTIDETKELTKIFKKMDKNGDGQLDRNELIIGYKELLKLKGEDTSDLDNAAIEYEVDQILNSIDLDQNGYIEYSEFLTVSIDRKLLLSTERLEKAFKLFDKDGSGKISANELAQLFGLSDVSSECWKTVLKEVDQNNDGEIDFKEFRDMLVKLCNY

Sequence of L-lactate dehydrogenase (Plasmodium falciparum (isolate CDC / Honduras)) (Q27743 whole entry, looked up): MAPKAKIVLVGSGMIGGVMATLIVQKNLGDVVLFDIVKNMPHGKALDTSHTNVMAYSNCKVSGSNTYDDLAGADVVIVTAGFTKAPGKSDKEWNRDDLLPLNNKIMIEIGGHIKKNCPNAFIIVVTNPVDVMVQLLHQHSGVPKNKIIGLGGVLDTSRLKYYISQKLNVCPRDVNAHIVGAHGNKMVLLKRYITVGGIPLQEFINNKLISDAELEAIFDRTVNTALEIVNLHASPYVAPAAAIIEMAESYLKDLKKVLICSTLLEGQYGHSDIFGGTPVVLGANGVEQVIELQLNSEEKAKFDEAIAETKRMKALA
Sequence of Plasmodium falciparum protein kinase 6 (PK6, PF3D7_1337100) (Q8IDW1 1-305): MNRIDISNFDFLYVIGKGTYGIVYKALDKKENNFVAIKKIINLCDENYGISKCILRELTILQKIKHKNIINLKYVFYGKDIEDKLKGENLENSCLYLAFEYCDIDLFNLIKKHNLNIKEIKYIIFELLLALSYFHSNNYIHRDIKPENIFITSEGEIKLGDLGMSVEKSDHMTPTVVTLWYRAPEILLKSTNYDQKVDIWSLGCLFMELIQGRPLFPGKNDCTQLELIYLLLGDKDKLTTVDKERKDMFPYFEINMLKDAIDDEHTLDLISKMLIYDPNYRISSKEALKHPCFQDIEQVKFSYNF
Sequence of Calcium-dependent protein kinase 1 (Plasmodium falciparum (isolate 3D7)) (P62344 whole entry, looked up): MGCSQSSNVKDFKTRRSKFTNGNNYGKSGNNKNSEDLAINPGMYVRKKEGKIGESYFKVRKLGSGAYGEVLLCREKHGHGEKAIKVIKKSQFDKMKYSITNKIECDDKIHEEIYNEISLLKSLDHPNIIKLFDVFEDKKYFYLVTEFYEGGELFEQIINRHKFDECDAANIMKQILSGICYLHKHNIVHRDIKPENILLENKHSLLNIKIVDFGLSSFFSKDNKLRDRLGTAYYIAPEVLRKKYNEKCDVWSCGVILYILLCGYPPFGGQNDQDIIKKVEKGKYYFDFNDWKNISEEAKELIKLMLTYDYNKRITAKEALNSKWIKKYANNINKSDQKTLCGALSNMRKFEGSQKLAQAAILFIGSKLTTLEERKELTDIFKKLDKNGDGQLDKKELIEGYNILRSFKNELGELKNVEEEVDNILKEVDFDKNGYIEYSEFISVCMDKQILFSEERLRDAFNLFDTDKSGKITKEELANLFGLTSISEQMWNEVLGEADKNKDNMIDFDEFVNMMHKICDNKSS
Sequence of Protein kinase 7 (PK7), Plasmodium falciparum 3D7 (PF3D7_0213400) (Q7YTF7 1-343): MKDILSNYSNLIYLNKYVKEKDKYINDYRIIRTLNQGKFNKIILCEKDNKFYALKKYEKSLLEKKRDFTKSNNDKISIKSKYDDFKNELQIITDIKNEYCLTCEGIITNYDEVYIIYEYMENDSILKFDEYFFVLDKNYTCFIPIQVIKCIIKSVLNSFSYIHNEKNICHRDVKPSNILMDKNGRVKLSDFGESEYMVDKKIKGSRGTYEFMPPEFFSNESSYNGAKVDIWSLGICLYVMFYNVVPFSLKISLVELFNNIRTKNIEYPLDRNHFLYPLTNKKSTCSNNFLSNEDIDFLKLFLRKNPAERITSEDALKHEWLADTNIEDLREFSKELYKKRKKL

As to `CCn1ccc2c(N3CCCS3(=O)=O)cc(C(=O)N[C@@H](Cc3ccccc3)[C@H](O)CNC3CCCCC3)cc21`, the growth inhibition in experiment [1] is 98% (active); in experiment [4] it was 97% (active). Besides, the figures for the inhibition in experiment [2] and in experiment [3] were -1% and 1%, respectively. The result in experiment [5], in experiment [6], in experiment [7] and in experiment [8] was inactive.
On to `Brc1cc(Br)c2c(c1)C(NCCCNC1CCNc3c(Br)cc(Br)cc31)CCN2` (centres undefined), for which the growth inhibition in experiment [1] was 25%; in experiment [4], 98% (active). Further, the inhibition (in general, the drop in the measured response relative to a control, in per cent) is 18% in experiment [2] and -1% in experiment [3]. In addition, the result in experiment [5], in experiment [6], in experiment [7] and in experiment [8] was inactive.
With `C=CCN1C(=O)CN(S(=O)(=O)c2ccc(-n3nc(C)cc3C)cc2)C1=S`, the growth inhibition is -2% in experiment [1] and 93% (active) in experiment [4]. Also, the inhibition in experiment [2] was 5%; in experiment [3], 1%. For the same compound, the outcome in experiment [5], in experiment [6], in experiment [7] and in experiment [8] was inactive.
For `Cc1cc(NN=Cc2cccc(F)c2)c2cccc(C)c2n1`, the results for the growth inhibition in experiment [1] and in experiment [4] were 53% (active) and 100% (active), respectively. Moreover, the inhibition is 14% in experiment [2] and 5% in experiment [3]. Also, the result in experiment [5], in experiment [6], in experiment [7] and in experiment [8] was inactive.
In the case of `c1cc(CNCC2CCCO2)cc(-c2ccc(-c3nc4ccccc4[nH]3)s2)c1` (centres undefined), the growth inhibition in experiment [1] is 30%; in experiment [4], 95% (active). For the same compound, the inhibition in experiment [2] is 8%; in experiment [3], -2%. Also, the outcome in experiment [5], in experiment [6], in experiment [7] and in experiment [8] was inactive.
With `Cc1cc(N[C@@H](Cc2ccccc2)C(=O)NCc2cccc(F)c2)nc(Nc2ccccc2)n1`, the growth inhibition in experiment [1] is 92% (active); in experiment [4], 100% (active). The inhibition in experiment [2] is 20%; in experiment [3] it was 5%. Also, the outcome in experiment [5], in experiment [6], in experiment [7] and in experiment [8] was inactive.
For `CCn1c(CN2CCC(C)CC2)nc2cc(NC(=O)c3cccs3)ccc21`, the values for the growth inhibition in experiment [1] and in experiment [4] were 95% (active) and 91% (active), respectively. For the same compound, the inhibition is 40% in experiment [2] and 1% in experiment [3]. Moreover, the outcome in experiment [5], in experiment [6], in experiment [7] and in experiment [8] was inactive.
For `COc1ccc(Oc2cnc(N)nc2N)c(C(C)C)c1`, the growth inhibition in experiment [1] is -2%; in experiment [4] it was 97% (active). Also, the inhibition is 58% (active) in experiment [2] and 4% in experiment [3]. Besides, the result in experiment [5], in experiment [6], in experiment [7] and in experiment [8] was inactive.
On to `COC(=O)c1ccc2nc(-c3ccc(C(=O)NC4CCN(Cc5ccccc5)CC4)s3)[nH]c2c1`, for which the growth inhibition in experiment [1] was 71% (active); in experiment [4], 99% (active). Further, the inhibition is -7% in experiment [2] and -4% in experiment [3]. In addition, the outcome in experiment [5], in experiment [6], in experiment [7] and in experiment [8] was inactive.
For `COc1cc(C)nc2ccc(NC(=O)Nc3ccccc3[N+](=O)[O-])cc12`, the growth inhibition in experiment [1] is 58% (active); in experiment [4], 101% (active). The figures for the inhibition in experiment [2] and in experiment [3] were 6% and -1%, respectively. In addition, the result in experiment [5], in experiment [6], in experiment [7] and in experiment [8] was inactive.
Regarding `CNCCNCc1ccc(-c2ccc(-c3nc4ccc(F)cc4[nH]3)s2)cc1`, the values for the growth inhibition in experiment [1] and in experiment [4] were 55% (active) and 99% (active), respectively. Besides, the results for the inhibition in experiment [2] and in experiment [3] were 22% and 2%, respectively. Also, the outcome in experiment [5], in experiment [6], in experiment [7] and in experiment [8] was inactive.
In the case of `COc1ccc(C=NNc2ccnc3cc(F)c(C)cc23)c2ccccc12`, the growth inhibition in experiment [1] was 85% (active); in experiment [4] it was 101% (active). Further, the results for the inhibition in experiment [2] and in experiment [3] were -6% and 3%, respectively. For the same compound, the result in experiment [5], in experiment [6], in experiment [7] and in experiment [8] was inactive.
Regarding `CCc1cccc2sc(N3CCN(C(=O)c4ccc([N+](=O)[O-])o4)CC3)nc12`, the growth inhibition in experiment [1] was 94% (active); in experiment [4] it was 97% (active). The values for the inhibition in experiment [2] and in experiment [3] were 2% and 0%, respectively. For the same compound, the outcome in experiment [5], in experiment [6], in experiment [7] and in experiment [8] was inactive.
`CCCCNc1nccc2ccc(-c3ccncc3)cc12`: the growth inhibition in experiment [1] was 1%; in experiment [4], 93% (active). In addition, the inhibition in experiment [2] is 6%; in experiment [3], 1%. Moreover, the outcome in experiment [5], in experiment [6], in experiment [7] and in experiment [8] was inactive.
As to `CO/C(=C\C=C\c1cc2cc(Cl)c(Cl)cc2[nH]1)C(=O)Nc1ccc(NCCN(C)C)nc1`, the figures for the growth inhibition in experiment [1] and in experiment [4] were 56% (active) and 93% (active), respectively. In addition, the inhibition in experiment [2] is 27%; in experiment [3], -1%. Further, the result in experiment [5], in experiment [6], in experiment [7] and in experiment [8] was inactive.
Regarding `CN1CCC(c2c[nH]c3ccc(NC(=O)Nc4ccc(-c5ccncc5)cc4Cl)cc23)CC1`, the growth inhibition in experiment [1] was 7%; in experiment [4] it was 100% (active). The inhibition in experiment [2] was 31%; in experiment [3] it was 7%. Also, the outcome in experiment [5], in experiment [6], in experiment [7] and in experiment [8] was inactive.
As to `CCOc1cc(C)ccc1C1CCN(CCCCNC(=O)c2ccc(-c3ccc(C(F)(F)F)cn3)cc2)CC1`, the growth inhibition in experiment [1] is 45%; in experiment [4], 99% (active). The values for the inhibition in experiment [2] and in experiment [3] were 55% (active) and 5%, respectively. The result in experiment [5], in experiment [6], in experiment [7] and in experiment [8] was inactive.
In the case of `CCNc1cc(C(=O)N[C@@H](Cc2ccccc2)[C@H](O)CN[C@@H](C)c2cccc(OC)c2)cc(N2CCCC2=O)c1`, the results for the growth inhibition in experiment [1] and in experiment [4] were 65% (active) and 95% (active), respectively. Moreover, the figures for the inhibition in experiment [2] and in experiment [3] were 5% and -1%, respectively. Also, the outcome in experiment [5], in experiment [6], in experiment [7] and in experiment [8] was inactive.

For the origin of these results see PubChem BioAssay.
